Bioassay records deposited in PubChem BioAssay by National Center for Advancing Translational Sciences (NCATS).
Hits are enriched below; roughly 19% of the tested compounds scored in any of these assays.
KB-3-1 tox: kills parental KB-3-1 adenocarcinoma cells; AID 1347075; Potency, µM (highest dose often 46.1 µM), most hits filed as cytotoxic; 1.4% of 400,000 active; KB-3-1 viability, CellTiter-Glo ATP luminescence, 72 h; further: nearly all actives have a fitted effect of over 60% in size
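Viability of parental KB-3-1 cells, measured by CellTiter-Glo luminescence, followed a 72 h incubation at 37 °C with pinned compounds in phenol-red-free DMEM containing 10% FBS.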
DT40 TDP1 CPT: DT40-hTDP1 cell growth loss with CPT; chicken DT40 Tdp1-/-;hTDP1 cells + 20 nM CPT, ATP luminescence, 48 h; Potency, µM (top dose mostly 46.2 µM), usual class: inhibitors; 12% of 420,000 active; AID 686979; further: nearly all actives have a fitted effect of over 55% in size
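Cell growth measured by CellTiter-Glo luminescence after a minimum 48 h, 37 C compound exposure with 20 nM CPT in Tdp1-knockout DT40 cells stably expressing hTDP1, seeded 400/well; qHTS titration format.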
HT1080NT lethal: kills 2HG-producing HT-1080-NT fibrosarcoma cells; HT-1080-NT fibrosarcoma viability, CellTiter-Glo ATP luminescence, 48 h; Potency, µM (highest dose often 46.1 µM), usual class: cytotoxic; 1.6% of 360,000 active;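 further: NT is the 2HG producing partner of a matched IDH1 knockdown line; nearly all actives have a fitted effect of over 55% in size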
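Luminescent CellTiter-Glo readout after 48 hours of compound exposure at 37 degrees C defined viability of HT-1080-NT cells. Activity was normalized to DMSO wells and cell-free media wells; concentration-response curves were fitted and assigned curve classes.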
TDP1 cell noCPT: qHTS for Inhibitors of human tyrosyl-DNA phosphodiesterase 1 (TDP1): qHTS in cells in absence of CPT; DT40 Tdp1-/- hTDP1 cells, no CPT, ATP luminescence, 48 h; Potency, µM (titrated, usually from 46.2 µM), usual class: inhibitors; 15% of 420,000 active; AID 686978, 2013; further: nearly all actives have a fitted effect of over 55% in size
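Chicken DT40 Tdp1-/- cells stably complemented with human TDP1 were seeded at 400 cells/well with DMSO in place of 20 nM camptothecin. After compound pinning, cells grew at least 48 hr at 37 °C; viability read by CellTiter-Glo luminescence.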
KB-V1 cytotox: KB-V1 MDR subline cytotoxicity. KB-V1 MDR cells viability, CellTiter-Glo, 72 h. Potency, µM (highest dose often 46.1 µM), actives largely listed as cytotoxic. 3.4% of 400,000 active; further: nearly all actives have a fitted effect of over 60% in size
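KB-V1, DMEM (no phenol red) + 10% FBS; cpd pin-transferred, titration series; 72 h, 37 degrees C; CellTiter-Glo, luminescence. Data normalized, curve-fit.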
HT1080 IDH1KD tx: kills HT-1080 cells with IDH1 knockdown; HT-1080 IDH1 knockdown viability, ATP luminescence, 48 h; Potency, µM (top dose mostly 46.1 µM), most hits filed as cytotoxic; 2% of 360,000 active; AID 686971
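Using the IDH1-knockdown HT-1080 line run in the same batch and compound series as the NT line, viability after 48 h at 37 °C was determined by CellTiter-Glo luminescence and expressed as % activity.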
Of the large screens only hits and unclear results are named; the others gave an inactive call. The call rests on the fitted dose curve; in most records, active means well fitted curve in the direction sought with a large enough effect; inconclusive means small, poorly fitted or top-dose-only effect, or another doubt; inactive means no such curve, though single readings can be large; an effect the other way counts as inactive or inconclusive.

CC(C)c1ccc(/C=C(\c2nc3ccccc3[nH]2)S(=O)(=O)c2ccccc2)cc1	KB-3-1 tox inconclusive, DT40 TDP1 CPT 4.61µM, HT1080NT lethal 5.17µM, TDP1 cell noCPT 4.61µM, KB-V1 cytotox 2.59µM, HT1080 IDH1KD tx 3.26µM
COC(=O)c1cc2c(cc1NC(=O)c1cnn(-c3ccccc3)c1-n1cccc1)OCO2	none (no result: HT1080NT lethal, HT1080 IDH1KD tx)
CCC(=O)N(C)C[C@H]1Oc2ncc(C#Cc3cccnc3)cc2C(=O)N([C@@H](C)CO)C[C@@H]1C	none
Cc1cc(C)c(NC(=O)CSc2nc3ccccc3c(=O)n2CCCN2CCOCC2)c(C)c1	DT40 TDP1 CPT inconclusive, TDP1 cell noCPT inconclusive
COCCCn1c(-c2ccccc2)nc2ccccc2c1=O	DT40 TDP1 CPT inconclusive, TDP1 cell noCPT inconclusive
COc1cccc(NC(=O)C2(C)CCN2Cc2ccccc2OC(F)F)c1 (configuration not stated)	DT40 TDP1 CPT 21µM, HT1080NT lethal inconclusive, TDP1 cell noCPT 16µM, KB-V1 cytotox inconclusive, HT1080 IDH1KD tx inconclusive
O=C(Cc1ccc([N+](=O)[O-])cc1)N1N=C(C2CC2)CC1(O)C(F)(F)F (configuration not stated)	DT40 TDP1 CPT 25.9µM, TDP1 cell noCPT inconclusive, KB-V1 cytotox inconclusive
CCOC(=O)C1CN(C(=O)OCC)CC1=NNC(N)=O (configuration not stated)	none
Cc1cc(C)c(C(=O)COC(=O)c2c(C)noc2C)cc1C	TDP1 cell noCPT inconclusive
COc1cccc(C(=O)Nc2ccccc2OCc2cc(=O)n3ccccc3n2)c1	TDP1 cell noCPT inconclusive (no result: KB-3-1 tox, HT1080NT lethal, KB-V1 cytotox, HT1080 IDH1KD tx)
CC1(C)CC2CC(C)(CN2C(=S)Nc2ccccc2F)C1 (configuration not stated)	DT40 TDP1 CPT 21µM, TDP1 cell noCPT 13µM
COC(=O)Cc1ccc(NC(=S)N2CCN(c3cccc(O)c3)CC2)cc1	DT40 TDP1 CPT 16.4µM, TDP1 cell noCPT 13µM
CC(C)N(C1=N/C(=C\c2ccco2)C(=O)N1c1ccccc1)C(C)C	DT40 TDP1 CPT 13µM, TDP1 cell noCPT inconclusive
COc1ccccc1NC(=O)c1cc2c(C)nn(-c3ccccc3)c2s1	DT40 TDP1 CPT inconclusive, TDP1 cell noCPT 23.1µM (no result: HT1080NT lethal, HT1080 IDH1KD tx)
C/C(=N\NC(=O)c1ccc(O)cc1)c1ccc(N2CCOCC2)cc1	none
CCOc1ccc(CC(=O)Nc2c(C(=O)c3ccccc3)oc3ccc(OC)cc23)cc1OCC	none (no result: HT1080NT lethal, HT1080 IDH1KD tx)
CC1(C)CC2(C)OC2C2(C1)N=NC(=Nc1ccccc1)O2 (configuration not stated)	KB-3-1 tox inconclusive, DT40 TDP1 CPT 4.1µM, HT1080NT lethal 9.2µM, TDP1 cell noCPT 4.1µM, HT1080 IDH1KD tx inconclusive
CCOc1ccc(C(=O)Nc2cnn(Cc3ccc(Cl)c(Cl)c3)c2)cc1	KB-3-1 tox inconclusive, DT40 TDP1 CPT inconclusive, HT1080NT lethal inconclusive, TDP1 cell noCPT inconclusive, KB-V1 cytotox 2.59µM, HT1080 IDH1KD tx inconclusive
COc1cccc(C2=CC(c3cccc(OC)c3OC)n3nnnc3N2)c1 (configuration not stated)	DT40 TDP1 CPT 12µM, HT1080NT lethal inconclusive, TDP1 cell noCPT 16µM, KB-V1 cytotox inconclusive, HT1080 IDH1KD tx 16µM
c1ccc(Cc2c(-c3ccccc3)nc3c4ccccc4ccn23)cc1	DT40 TDP1 CPT inconclusive, TDP1 cell noCPT inconclusive
COc1ccc2c(c1)[N+](C)(C)C(C)(C)C=C2C	DT40 TDP1 CPT inconclusive, TDP1 cell noCPT inconclusive
O=[N+]([O-])c1cccc(CON=Cc2cc(Cl)ccc2O)c1	TDP1 cell noCPT inconclusive
CC(/C=C/c1ccco1)=N/NC(=O)c1ccccc1Cl	DT40 TDP1 CPT 23µM, TDP1 cell noCPT 16µM
CCCCCn1c(SCC(=O)OCC)nc2cc(C(=O)N3CCC(C(N)=O)CC3)ccc2c1=O	DT40 TDP1 CPT inconclusive
COc1ccc(C(=O)NC2CCCc3c2cnn3-c2ccccc2F)o1 (configuration not stated)	HT1080NT lethal inconclusive, TDP1 cell noCPT inconclusive
Cc1ccc(NCCCCO)cc1C	TDP1 cell noCPT inconclusive
CCOC(=O)c1ccc(Oc2cc(C)nc(SC)n2)cc1	KB-3-1 tox 9.2µM, DT40 TDP1 CPT 8.2µM, HT1080NT lethal 16µM, TDP1 cell noCPT 9.2µM, KB-V1 cytotox 9.2µM, HT1080 IDH1KD tx 15µM
COc1cc(C(=O)NCCCNc2nc3cc(C)c(C)cc3cc2C#N)cc(OC)c1OC	DT40 TDP1 CPT inconclusive, TDP1 cell noCPT 23µM
COC(=O)c1ccc(CC2(C)C(=O)Nc3ccc(-c4cccc(C(F)(F)F)c4)cc32)o1 (configuration not stated)	KB-3-1 tox inconclusive, DT40 TDP1 CPT inconclusive, HT1080NT lethal inconclusive, TDP1 cell noCPT 16µM, KB-V1 cytotox inconclusive, HT1080 IDH1KD tx inconclusive
O=C(Nc1cccc(F)c1)c1ccc(Cn2cc([N+](=O)[O-])cn2)o1	KB-V1 cytotox 13µM
CC(C)Oc1ccc(CSC(=N)N)cc1	HT1080NT lethal inconclusive
CC(=O)N1CCN(c2ccc(NC(=O)c3ccc(Br)o3)cc2Cl)CC1	DT40 TDP1 CPT 16µM, TDP1 cell noCPT 26µM
CN1c2ccsc2/C(=N/Nc2ccccc2)CS1(=O)=O	DT40 TDP1 CPT 4.1µM, TDP1 cell noCPT 1.3µM, KB-V1 cytotox inconclusive, HT1080 IDH1KD tx inconclusive
O=S(=O)(NCCC1=CCCCC1)c1cccc(Br)c1	DT40 TDP1 CPT inconclusive, TDP1 cell noCPT 18.4µM, KB-V1 cytotox inconclusive
Nc1cc(=O)[nH]c(SCCSc2ccccc2F)n1	KB-3-1 tox inconclusive, TDP1 cell noCPT inconclusive, KB-V1 cytotox inconclusive
O=C(O)c1cccc(Oc2ccc(C(=O)O)c([N+](=O)[O-])c2)c1	none
CCCn1c(SCc2nc(-c3cccs3)no2)nnc1-c1ccncc1	TDP1 cell noCPT inconclusive, KB-V1 cytotox inconclusive
Cc1cc(S(=O)(=O)Nc2cccc(C(=O)O)c2)c(C)c(S(=O)(=O)c2ccccc2)c1	none (no result: HT1080NT lethal, HT1080 IDH1KD tx)
N#Cc1cccc(C(=O)C(=O)N2CCC(Cc3ccccc3)CC2)c1	DT40 TDP1 CPT inconclusive, TDP1 cell noCPT inconclusive, KB-V1 cytotox inconclusive
COc1cc(OCc2ccccc2)c(C(=O)/C=C/c2ccc3c(c2)OCO3)c(OC)c1OC	KB-3-1 tox inconclusive, DT40 TDP1 CPT inconclusive, TDP1 cell noCPT inconclusive, KB-V1 cytotox inconclusive, HT1080 IDH1KD tx inconclusive
CN(C)S(=O)(=O)c1ccc2c(c1)C(=NO)c1cc(S(=O)(=O)N(C)C)ccc1-2	DT40 TDP1 CPT inconclusive, TDP1 cell noCPT 8.2µM
CCOc1ccc(N=C2NN=C(c3cc(C)n(CC4CCCO4)c3C)CS2)cc1 (configuration not stated)	DT40 TDP1 CPT inconclusive, TDP1 cell noCPT 23µM, KB-V1 cytotox inconclusive
COc1ccc2nc(N(Cc3cccnc3)C(=O)C3CCCCC3)sc2c1	DT40 TDP1 CPT inconclusive (no result: KB-3-1 tox, HT1080NT lethal, KB-V1 cytotox, HT1080 IDH1KD tx)
CCOC(=O)c1ccc(N=C2SC(C(=O)Nc3ccccc3)CC(=O)N2C)cc1 (configuration not stated)	none (no result: HT1080NT lethal, HT1080 IDH1KD tx)
NS(=O)(=O)c1ccc(CCNC(=O)COC(=O)Cc2ccc(Cl)cc2)cc1	KB-V1 cytotox inconclusive
O=C(Nc1ccccc1N1CCOCC1)c1ccc([N+](=O)[O-])o1	DT40 TDP1 CPT 12µM, TDP1 cell noCPT 15µM, KB-V1 cytotox inconclusive
